From ChEMBL document CHEMBL1961873, “Compounds: GSK PKIS; Assays: Nanosyn kinase panel” (2012) come the findings set out here.

Assay [1] has as its target Dual specificity protein kinase CLK3 (Homo sapiens) (UniProt P49761). As to conditions: at 1 µM.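 Also: each value is the mean inhibition of CLK3.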
Assay [2] deals with Dual specificity tyrosine-phosphorylation-regulated kinase 1A (Homo sapiens) (UniProt Q13627). As to conditions: at 0.1 µM.
The target is the same in assay [3]. As to conditions: at 1 µM.
Assay [4] has as its target Dual specificity tyrosine-phosphorylation-regulated kinase 1B (Homo sapiens) (UniProt Q9Y463). As to conditions: at 0.1 µM.
Assay [5] shares this target. As to conditions: at 1 µM.
The target of assay [6] is T1, Dual specificity tyrosine-phosphorylation-regulated kinase 2 (Homo sapiens) (UniProt Q92630).
T1 sequence (whole entry): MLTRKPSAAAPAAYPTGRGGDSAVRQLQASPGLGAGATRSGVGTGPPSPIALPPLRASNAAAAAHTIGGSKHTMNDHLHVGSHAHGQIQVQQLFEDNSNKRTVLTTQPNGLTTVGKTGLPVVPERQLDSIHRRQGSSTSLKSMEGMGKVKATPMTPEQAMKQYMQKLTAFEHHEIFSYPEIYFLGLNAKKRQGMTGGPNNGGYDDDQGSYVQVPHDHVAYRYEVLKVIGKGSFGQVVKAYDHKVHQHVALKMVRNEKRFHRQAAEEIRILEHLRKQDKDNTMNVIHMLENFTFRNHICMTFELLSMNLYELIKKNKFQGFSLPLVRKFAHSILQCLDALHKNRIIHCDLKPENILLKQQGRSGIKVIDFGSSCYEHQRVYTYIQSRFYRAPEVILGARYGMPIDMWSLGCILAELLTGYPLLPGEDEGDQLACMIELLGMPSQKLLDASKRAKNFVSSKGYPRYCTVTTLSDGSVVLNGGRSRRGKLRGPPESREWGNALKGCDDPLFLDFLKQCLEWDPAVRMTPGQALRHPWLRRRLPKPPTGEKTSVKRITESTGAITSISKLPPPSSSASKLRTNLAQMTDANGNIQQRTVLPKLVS
The following applies: at 0.1 µM.

Assay [7] addresses T1, Dual specificity tyrosine-phosphorylation-regulated kinase 2 (Homo sapiens). The following applies: at 1 µM.
Assay [8] addresses Glycogen synthase kinase-3 alpha (Homo sapiens) (UniProt P49840). The following applies: at 0.1 µM.
For assay [9] the target is unchanged. The following applies: at 1 µM.
The target in assay [10] is Glycogen synthase kinase-3 beta (Homo sapiens) (UniProt P49841). The following applies: at 0.1 µM.
Assay [11] shares this target. As to conditions: at 1 µM.
The target in assay [12] is Homeodomain-interacting protein kinase 1 (Homo sapiens) (UniProt Q86Z02). As to conditions: at 0.1 µM.
For assay [13] the target is unchanged. As to conditions: at 1 µM.
Assay [14] addresses T2, Homeodomain-interacting protein kinase 4 (Homo sapiens) (UniProt Q8NE63).
T2 sequence (whole entry): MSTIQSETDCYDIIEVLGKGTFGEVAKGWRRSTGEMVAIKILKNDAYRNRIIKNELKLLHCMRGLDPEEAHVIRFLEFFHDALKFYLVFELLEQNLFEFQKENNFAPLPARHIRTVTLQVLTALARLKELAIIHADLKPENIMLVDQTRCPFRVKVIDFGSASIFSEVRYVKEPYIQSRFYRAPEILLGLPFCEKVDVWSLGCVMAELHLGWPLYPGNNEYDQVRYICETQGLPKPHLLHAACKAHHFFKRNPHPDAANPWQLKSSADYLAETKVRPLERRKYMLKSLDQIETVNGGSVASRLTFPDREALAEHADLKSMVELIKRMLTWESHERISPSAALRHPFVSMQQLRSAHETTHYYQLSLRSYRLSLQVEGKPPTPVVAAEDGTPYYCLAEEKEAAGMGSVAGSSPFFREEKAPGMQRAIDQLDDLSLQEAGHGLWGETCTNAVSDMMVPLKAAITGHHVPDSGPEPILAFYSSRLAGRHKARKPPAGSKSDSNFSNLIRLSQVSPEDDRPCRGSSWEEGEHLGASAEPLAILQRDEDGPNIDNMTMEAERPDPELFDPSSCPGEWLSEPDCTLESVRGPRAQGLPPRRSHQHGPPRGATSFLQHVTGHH
As to conditions: at 0.1 µM.

The target of assay [15] is T2, Homeodomain-interacting protein kinase 4 (Homo sapiens). The following applies: at 1 µM.
The target in assay [16] is Mitogen-activated protein kinase 9 (Homo sapiens) (UniProt P45984). The following applies: at 0.1 µM.
The target is the same in assay [17]. As to conditions: at 1 µM.
For assay [18], the target named is Mitogen-activated protein kinase 1 (Homo sapiens) (UniProt P28482). The following applies: at 0.1 µM.
The target is the same in assay [19]. The following applies: at 1 µM.
Assay [20] deals with Mitogen-activated protein kinase 3 (Homo sapiens) (UniProt P27361). As to conditions: at 0.1 µM.
Chain of Mitogen-activated protein kinase 3 (Homo sapiens) (P27361 whole entry): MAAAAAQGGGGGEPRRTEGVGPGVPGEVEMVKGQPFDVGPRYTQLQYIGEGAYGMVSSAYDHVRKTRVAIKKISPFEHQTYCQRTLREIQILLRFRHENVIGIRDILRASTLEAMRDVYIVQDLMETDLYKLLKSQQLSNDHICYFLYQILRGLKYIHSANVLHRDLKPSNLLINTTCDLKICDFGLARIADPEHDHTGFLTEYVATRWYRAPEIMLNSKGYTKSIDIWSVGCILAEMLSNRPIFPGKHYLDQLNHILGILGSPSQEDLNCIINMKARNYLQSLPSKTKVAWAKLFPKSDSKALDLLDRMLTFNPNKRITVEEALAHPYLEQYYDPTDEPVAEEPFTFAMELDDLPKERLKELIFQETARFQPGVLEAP

Chain of Dual specificity tyrosine-phosphorylation-regulated kinase 1B (Homo sapiens) (Q9Y463 whole entry, looked up): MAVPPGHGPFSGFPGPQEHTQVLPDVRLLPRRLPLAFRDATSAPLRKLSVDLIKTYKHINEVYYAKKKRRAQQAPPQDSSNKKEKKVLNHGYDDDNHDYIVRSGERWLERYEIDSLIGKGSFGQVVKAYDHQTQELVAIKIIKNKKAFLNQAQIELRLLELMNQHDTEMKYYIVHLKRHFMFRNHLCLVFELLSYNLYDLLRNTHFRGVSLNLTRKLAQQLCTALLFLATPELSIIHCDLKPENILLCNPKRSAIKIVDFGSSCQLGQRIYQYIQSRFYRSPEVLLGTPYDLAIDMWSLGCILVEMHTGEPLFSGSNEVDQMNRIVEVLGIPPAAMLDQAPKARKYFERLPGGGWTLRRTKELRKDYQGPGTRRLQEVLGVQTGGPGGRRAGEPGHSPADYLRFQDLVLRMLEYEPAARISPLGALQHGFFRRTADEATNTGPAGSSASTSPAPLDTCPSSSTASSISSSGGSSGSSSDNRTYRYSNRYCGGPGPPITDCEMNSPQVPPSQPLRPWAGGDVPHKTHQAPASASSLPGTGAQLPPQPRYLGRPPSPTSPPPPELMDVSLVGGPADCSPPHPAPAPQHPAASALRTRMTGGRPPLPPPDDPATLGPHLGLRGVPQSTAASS
Chain of Glycogen synthase kinase-3 alpha (Homo sapiens) (P49840 2-483 limits assumed): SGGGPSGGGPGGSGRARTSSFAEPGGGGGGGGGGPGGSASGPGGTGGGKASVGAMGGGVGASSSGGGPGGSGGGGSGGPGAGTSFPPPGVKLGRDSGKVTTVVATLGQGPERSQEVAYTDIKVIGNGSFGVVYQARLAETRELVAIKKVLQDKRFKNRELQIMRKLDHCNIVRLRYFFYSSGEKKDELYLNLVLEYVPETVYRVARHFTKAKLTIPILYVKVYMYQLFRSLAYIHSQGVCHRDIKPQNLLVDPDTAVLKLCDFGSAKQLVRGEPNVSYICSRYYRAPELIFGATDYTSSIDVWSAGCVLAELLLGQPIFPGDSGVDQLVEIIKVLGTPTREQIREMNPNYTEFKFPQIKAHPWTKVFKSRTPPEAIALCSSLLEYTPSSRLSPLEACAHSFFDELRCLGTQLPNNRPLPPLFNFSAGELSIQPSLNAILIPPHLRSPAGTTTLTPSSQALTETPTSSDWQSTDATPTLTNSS
Chain of Mitogen-activated protein kinase 1 (Homo sapiens) (P28482 whole entry): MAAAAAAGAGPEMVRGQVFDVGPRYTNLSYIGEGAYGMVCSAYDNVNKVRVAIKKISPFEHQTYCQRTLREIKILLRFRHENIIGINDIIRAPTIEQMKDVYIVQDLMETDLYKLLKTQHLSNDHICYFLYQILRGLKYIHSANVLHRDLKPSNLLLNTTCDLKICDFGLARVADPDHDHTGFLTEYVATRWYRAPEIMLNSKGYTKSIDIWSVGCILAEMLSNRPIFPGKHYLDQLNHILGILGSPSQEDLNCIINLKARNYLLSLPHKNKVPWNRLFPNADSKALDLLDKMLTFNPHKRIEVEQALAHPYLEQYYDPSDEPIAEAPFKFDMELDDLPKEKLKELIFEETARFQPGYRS
Chain of Dual specificity protein kinase CLK3 (Homo sapiens) (P49761 whole entry, looked up): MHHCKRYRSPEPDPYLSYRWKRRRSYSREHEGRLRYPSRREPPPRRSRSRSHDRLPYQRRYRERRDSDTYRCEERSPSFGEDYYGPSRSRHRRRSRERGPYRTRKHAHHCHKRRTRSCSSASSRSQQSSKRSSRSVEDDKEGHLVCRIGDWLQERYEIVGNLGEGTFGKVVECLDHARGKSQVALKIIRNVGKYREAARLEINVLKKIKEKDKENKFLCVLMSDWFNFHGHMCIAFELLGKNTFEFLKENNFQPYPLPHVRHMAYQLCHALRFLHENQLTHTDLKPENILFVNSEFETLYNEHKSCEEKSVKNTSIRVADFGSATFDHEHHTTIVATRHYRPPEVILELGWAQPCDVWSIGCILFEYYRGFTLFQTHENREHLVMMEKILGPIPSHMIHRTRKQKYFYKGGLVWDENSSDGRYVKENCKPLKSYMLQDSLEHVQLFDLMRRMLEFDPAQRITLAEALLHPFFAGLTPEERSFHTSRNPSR
Chain of Homeodomain-interacting protein kinase 1 (Homo sapiens) (Q86Z02 whole entry, looked up): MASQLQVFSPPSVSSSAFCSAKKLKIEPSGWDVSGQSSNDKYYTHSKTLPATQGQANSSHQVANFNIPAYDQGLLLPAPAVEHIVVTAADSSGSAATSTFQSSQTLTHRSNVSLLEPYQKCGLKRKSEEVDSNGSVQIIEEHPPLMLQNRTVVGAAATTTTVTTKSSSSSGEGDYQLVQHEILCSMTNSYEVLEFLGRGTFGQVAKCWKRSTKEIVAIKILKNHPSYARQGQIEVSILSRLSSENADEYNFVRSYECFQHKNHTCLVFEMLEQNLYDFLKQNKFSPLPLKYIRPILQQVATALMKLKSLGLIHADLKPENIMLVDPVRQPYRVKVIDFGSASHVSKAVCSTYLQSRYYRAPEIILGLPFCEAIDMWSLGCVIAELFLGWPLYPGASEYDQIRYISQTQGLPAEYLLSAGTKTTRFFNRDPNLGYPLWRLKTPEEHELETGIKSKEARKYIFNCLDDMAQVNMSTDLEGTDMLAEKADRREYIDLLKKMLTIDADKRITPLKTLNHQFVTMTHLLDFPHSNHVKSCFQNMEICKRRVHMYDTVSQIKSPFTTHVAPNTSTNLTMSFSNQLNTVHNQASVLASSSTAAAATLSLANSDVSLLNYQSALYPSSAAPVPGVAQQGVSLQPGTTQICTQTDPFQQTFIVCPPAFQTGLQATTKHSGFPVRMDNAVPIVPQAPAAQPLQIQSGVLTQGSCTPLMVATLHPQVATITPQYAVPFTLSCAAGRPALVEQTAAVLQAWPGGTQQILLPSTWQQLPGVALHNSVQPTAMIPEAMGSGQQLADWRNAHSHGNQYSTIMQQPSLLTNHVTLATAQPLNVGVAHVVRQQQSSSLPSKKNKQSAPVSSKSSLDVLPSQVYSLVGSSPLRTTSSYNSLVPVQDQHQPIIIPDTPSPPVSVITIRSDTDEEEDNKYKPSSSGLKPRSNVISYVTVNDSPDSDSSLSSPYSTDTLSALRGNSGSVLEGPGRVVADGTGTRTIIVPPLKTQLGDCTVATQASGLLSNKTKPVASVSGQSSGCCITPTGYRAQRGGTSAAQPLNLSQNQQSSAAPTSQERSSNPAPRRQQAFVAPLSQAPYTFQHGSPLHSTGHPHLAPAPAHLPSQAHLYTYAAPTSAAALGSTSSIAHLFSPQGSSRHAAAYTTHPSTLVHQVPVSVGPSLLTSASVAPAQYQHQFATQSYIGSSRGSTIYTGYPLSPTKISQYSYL
Chain of Mitogen-activated protein kinase 9 (Homo sapiens) (P45984 whole entry, looked up): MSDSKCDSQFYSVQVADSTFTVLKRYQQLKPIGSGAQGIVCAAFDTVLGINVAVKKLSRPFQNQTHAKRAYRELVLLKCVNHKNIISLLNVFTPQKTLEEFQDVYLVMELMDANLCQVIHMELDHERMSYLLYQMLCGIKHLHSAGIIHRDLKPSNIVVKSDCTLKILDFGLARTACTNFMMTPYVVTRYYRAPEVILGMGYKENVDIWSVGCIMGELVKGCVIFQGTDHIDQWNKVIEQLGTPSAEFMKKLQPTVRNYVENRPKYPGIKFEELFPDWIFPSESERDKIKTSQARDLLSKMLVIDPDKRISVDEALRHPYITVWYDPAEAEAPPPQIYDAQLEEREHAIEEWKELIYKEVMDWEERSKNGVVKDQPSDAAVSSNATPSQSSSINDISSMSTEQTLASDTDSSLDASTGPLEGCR
Chain of Glycogen synthase kinase-3 beta (Homo sapiens) (P49841 whole entry, looked up): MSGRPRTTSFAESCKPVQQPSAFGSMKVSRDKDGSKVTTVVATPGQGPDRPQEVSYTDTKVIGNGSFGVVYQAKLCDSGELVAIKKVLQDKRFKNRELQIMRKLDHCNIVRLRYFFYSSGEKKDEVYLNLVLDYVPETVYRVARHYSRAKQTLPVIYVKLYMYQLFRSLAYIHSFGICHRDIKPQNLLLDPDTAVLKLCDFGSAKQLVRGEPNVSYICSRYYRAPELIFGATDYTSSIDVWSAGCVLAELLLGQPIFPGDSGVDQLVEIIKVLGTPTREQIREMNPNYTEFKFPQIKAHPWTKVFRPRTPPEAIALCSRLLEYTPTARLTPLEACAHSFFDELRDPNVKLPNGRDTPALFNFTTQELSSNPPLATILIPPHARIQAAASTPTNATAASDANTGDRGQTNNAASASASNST

With `COc1cc(/C=N/Nc2ncnc3[nH]ncc23)ccc1O`, the inhibition in [1] was found to be 13.2%; in assay [2] it was 12.5%; in assay [3], 45.1%; in assay [4], 6.29%; in assay [5], 31.6%; in [6], 7.46%. Moreover, the inhibition in assay [7] was 44.8%; in assay [8], 9.63%; in assay [9], 41.7%; in assay [10] it was 7%; in [11], 24.5%; in assay [12] it was 9.37%. Besides, the inhibition came to 39.4% in assay [13]; 5.91% in assay [14]; 23% in [15]; 1.89% in [16]; 5.5% in assay [17]; 3.68% in assay [18]. The inhibition in assay [19] amounted to 4.72%; in assay [20], 2.18%.

In the case of `Clc1ccc(-c2nn3ncccc3c2-c2ccnc(Nc3ccccc3)n2)cc1`, the inhibition is 2.2% in assay [1]; 2.68% in assay [2]; 5.74% in assay [3]; 1.65% in assay [4]; 3.34% in [5]; 1.34% in assay [6]. For the same compound, the inhibition was 0.66% in [7]; 1.79% in assay [8]; 12.2% in assay [9]; 2.61% in assay [10]; 26.2% in assay [11]; 1.35% in [12]. Besides, the inhibition was 3.25% in assay [13]; 0.5% in [14]; 2.83% in assay [15]; 16.6% in assay [16]; 73.4% in assay [17]; -0.11% in [18]. Further, the inhibition was 1.18% in assay [19] and -0.01% in [20].

As for `COc1cccc(-n2ncc3c(N/N=C/c4ccc(F)cc4)ncnc32)c1`, the inhibition in assay [1] came to 6.29%; in assay [2], 6.93%; in [3], 24.2%; in assay [4], 4.09%; in [5], 16.3%; in assay [6] it was 5.25%. For the same compound, the inhibition was 18.8% in assay [7]; 64% in assay [8]; 87.7% in [9]; 54.6% in assay [10]; 83% in [11]; 11.9% in assay [12]. For the same compound, the inhibition turned out to be 27.1% in [13]; 9.35% in assay [14]; 20.9% in assay [15]; 1.94% in assay [16]; 4.28% in [17]; 5.5% in assay [18]. The inhibition in assay [19] was 2.32%; in assay [20], 2.41%.

In the case of `CNC(=O)c1cccc(C#Cc2cncnc2Nc2ccc(OCc3cccc(F)c3)c(Cl)c2)c1`, the inhibition in [1] is -0.52%; in assay [2] it was -0.33%; in assay [3], 1.36%; in assay [4], 0.13%; in [5], 1%; in assay [6] it was 0.97%. For the same compound, the inhibition in assay [7] came to 1.82%; in assay [8] it was 1.09%; in [9], 3.8%; in [10], 0.4%; in [11] it was 6.56%; in assay [12], 1.69%. Besides, the inhibition in assay [13] is 4.07%; in [14], 1.01%; in [15] it was 4.65%; in assay [16], -2.46%; in [17], 1.25%; in [18], 1.53%. The inhibition was found to be 0.6% in [19] and 2.46% in assay [20].

Regarding `COc1cc(N2CCN(C(C)C)CC2)ccc1Nc1nc(Nc2ccc(F)cc2C(N)=O)c2cc[nH]c2n1`, the inhibition worked out at 13.2% in assay [1]; 45.2% in assay [2]; 86.5% in [3]; 49.1% in assay [4]; 76.6% in [5]; 5.36% in assay [6]. Besides, the inhibition stood at 36.4% in assay [7]; 3.88% in [8]; 5.19% in assay [9]; 2.71% in [10]; 7.27% in assay [11]; 33.9% in assay [12]. In addition, the inhibition in assay [13] stood at 73.7%; in assay [14] it was 44.8%; in assay [15], 75.1%; in assay [16], 65.5%; in assay [17] it was 89.1%; in [18], 2.91%. Also, the inhibition worked out at 15.3% in assay [19] and 2.87% in [20].

Consider `CCn1c(-c2nonc2N)nc2cnc(Oc3cccc(NC(=O)c4ccc(N(C)C)cc4)c3)cc21`, for which the inhibition was 0.75% in [1]; 0.93% in [2]; 5.38% in [3]; -0.45% in assay [4]; 4.48% in assay [5]; 1% in [6]. Moreover, the inhibition in [7] was 2.79%; in assay [8], 8.94%; in assay [9] it was 46.6%; in [10] it was 6.2%; in assay [11], 41%; in assay [12], -2.28%. Further, the inhibition is 1.69% in assay [13]; -1.11% in assay [14]; 3.8% in assay [15]; 2.94% in [16]; 3.41% in [17]; 1.18% in assay [18]. For the same compound, the inhibition in [19] stood at 3.77%; in [20], 1.53%.

On to `CN1CCC(n2cnc(-c3ccc(F)cc3)c2-c2ccnc(N)n2)CC1`, for which the inhibition in [1] was 1.25%; in [2], 1.69%; in assay [3] it was 6.19%; in assay [4] it was 0.68%; in assay [5] it was 2.08%; in assay [6], 2.29%. Moreover, the inhibition in [7] stood at 12.5%; in assay [8], 1.36%; in assay [9], 7.39%; in assay [10], 1.11%; in assay [11] it was 8.08%; in [12] it was 3.64%. The inhibition worked out at 24.8% in assay [13]; 1.91% in [14]; 16.7% in [15]; 2.6% in assay [16]; 11.3% in [17]; 0.3% in assay [18]. For the same compound, the inhibition is 2.71% in assay [19] and 3.88% in [20].

As a reminder, the inhibition is the relative decrease from the control value, in per cent.
